The full list was thinned out, with hits kept by preference.
Cycloheximide cs: Cycloheximide Counterscreen for Small Molecule Inhibitors of Shiga Toxin | hit rate 12% among 300,000 | cell reporter, cycloheximide protein synthesis inhibition counterscreen | max response, %; in the data active = max response mostly above about 13%, no sharp cut-off; inactive = mostly below about 14%; also: read at 38.3 µM for the half of the compounds with a filed dose; 0% is about no effect
AmpC inh detg: qHTS Inhibitors of AmpC Beta-Lactamase (assay with detergent); P00811; AmpC hydrolysis of nitrocefin, absorbance 480 nm, 0.01% Triton; Potency, µM (titrated, usually from 114 µM), for the others: top-dose activity change, negative = inhibition, actives largely listed as inhibitors; hit rate 0.041% among 370,000; AID 485294, 2010;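 also: potency is read from the fitted curve at half-maximal effect; 0% = no-compound wells and -100% = no-enzyme wells; nearly all actives have a fitted effect of over 25% in size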
Target sequence (P00811 whole entry, looked up): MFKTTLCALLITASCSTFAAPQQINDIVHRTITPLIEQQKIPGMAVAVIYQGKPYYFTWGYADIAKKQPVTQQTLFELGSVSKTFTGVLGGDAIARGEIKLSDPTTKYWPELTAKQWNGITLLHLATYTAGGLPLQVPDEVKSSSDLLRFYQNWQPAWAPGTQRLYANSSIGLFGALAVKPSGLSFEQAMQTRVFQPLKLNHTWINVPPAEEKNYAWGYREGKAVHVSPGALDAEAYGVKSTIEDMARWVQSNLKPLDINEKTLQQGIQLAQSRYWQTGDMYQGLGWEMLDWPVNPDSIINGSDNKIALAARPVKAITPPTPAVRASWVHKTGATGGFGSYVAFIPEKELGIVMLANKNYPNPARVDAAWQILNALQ
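AmpC (5.3 nM in the dispensed reagent) in 20 mM phosphate pH 7.0 with 0.01% (detergent screen) or 0.0001% Triton X-100 was preincubated with compounds for 15 min at room temperature. Nitrocefin was then added from an 800 uM solution, and hydrolysis was followed at 480 nm.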
Shiga toxin inh: A qHTS for Small Molecule Inhibitors of Shiga Toxin; Vero cells, Shiga toxin protein synthesis inhibition reporter; inhibition, % at 38.7 µM; hit rate 9.2% among 290,000; AID 2315, 2010; in the data active = inhibition mostly above about 28%, no sharp cut-off; inactive = mostly below about 43%; also: 0% is about no effect
NS1 inh: qHTS Assay for Inhibitors of Influenza NS1 Protein Function. Potency, µM (highest dose often 46.1 µM), inactives show at the highest dose activity, positive = more growth. hit rate 0.4% among 270,000; calls by dose curve; also: potency is read from the fitted curve at half-maximal effect; actives are rising curves; nearly all actives have a fitted effect of over 50% in size
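Read-out: OD600 growth recovery of NS1-expressing budding yeast. Cells grown overnight at 30C in -URA glucose medium, washed, resuspended and diluted 1:100 in 2% galactose assay medium, pH 6.0. Same strain lacking NS1 served as positive control.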
AmpC inh no detg: qHTS Inhibitors of AmpC Beta-Lactamase (assay without detergent); hit rate 0.52% among 330,000; AmpC nitrocefin hydrolysis, absorbance 480 nm, 0.0001% Triton; Potency, µM (doses to about 57.1 µM), for inactives: at the top dose activity change, negative = inhibition, most hits filed as inhibitors; P00811;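 also: potency is read from the fitted curve at half-maximal effect; plate controls were no compound for no effect and no enzyme for full effect; nearly all actives have a fitted effect of over 20% in size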
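AmpC (5.3 nM in the dispensed reagent) in 20 mM phosphate pH 7.0 with 0.01% (detergent screen) or 0.0001% Triton X-100 was preincubated with compounds for 15 min at room temperature. Nitrocefin was then added from an 800 uM solution, and hydrolysis was followed at 480 nm.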
* = called active by the depositor; ? = inconclusive; nt = no result shown; [ ] = dose if it differs, or a comment. Unless noted, calls follow the shape of the dose curve; as a rule, active = well fitted curve in the direction sought with a large enough effect; inconclusive = small, poorly fitted or top-dose-only effect, or another doubt; inactive = no such curve, though single readings can be large; an effect the other way counts as inactive or inconclusive.

SMILES	Cycloheximide cs	AmpC inh detg	Shiga toxin inh	NS1 inh	AmpC inh no detg
O=C(N/N=C/C1CC2CCC1C2)C1CC1 (stereo not drawn)	7	1%	-16	8%	-9%
CC(C)(C)C1CCc2onc(C(=O)NC3CCCC3)c2C1 (stereo not drawn)	7	-1%	23	-60%	0%
Cc1ccc(NC(=O)C2COc3ccccc3O2)c(C)c1 (stereo not drawn)	23*	?	nt	-17%	16%
CCOC(=O)c1ccc2[nH]c3c(c2c1)CCCCC3=O	15*	?	50*	-14%	-13%
C=C(C)CN=c1scc(C)n1/N=C/c1ccco1	2	-12%	10	-10%	1%
O=C(CCCCCN1C(=O)[C@@H]2Cc3ccccc3CN2C1=O)Nc1ccccc1F	10	0%	11	-17%	27%
CCOc1ccc(OCCSc2nc3ccccc3[nH]2)cc1	19	-5%	19	-34%	-49%
CCc1ccc(NS(=O)(=O)c2ccc3[nH]cc(C(=O)NCC4CCCO4)c(=O)c3c2)cc1 (stereo not drawn)	27*	6%	128	-8%	-13%
Cc1cccc(NNC(=O)c2c(F)cccc2Cl)c1	-1	-3%	-5	3%	-18%
COC(=O)c1ccc(COc2cccc(OC)c2)o1	22*	-6%	58*	-14%	-5%
CS(=O)(=O)N1N=C(c2ccc3nccnc3c2)CC1c1ccccc1 (stereo not drawn)	17*	0%	35	9%	25%
CC(=O)Nc1ncc(N=Nc2cccc(C(F)(F)F)c2)s1	1	-7%	13	0%	-29%
CCOc1ccc(C(=O)c2oc3ccccc3c2NC(=O)Cc2coc3cc(C)cc(C)c23)cc1	nt	1%	nt	nt	nt
Cc1ccc(C)n1-c1ccc(N2CCOCC2)c([N+](=O)[O-])c1	-1	-4%	23	?	13%
Cc1onc(-c2ccccc2Cl)c1C(=O)O/N=C(\N)c1ccc([N+](=O)[O-])o1	1	0%	7	-8%	-41%
CCOC(=O)c1ccc(NC(=S)Nc2ccccc2)cc1	9	4%	18	-17%	-14%
CCOc1ccc(S(=O)(=O)N2CCN(c3cccc(C(F)(F)F)c3)CC2)cc1OCC	nt	-4%	nt	nt	nt
Brc1ccc(-n2cnc(-c3ccccc3)c2)cc1	51*	0%	60*	-55%	-29%
CC(C)=CC(=O)Nc1ccc2c(c1)OCO2	25*	-1%	68*	-4%	nt
COC(=O)c1ccccc1NC(=O)c1cc(-c2cccs2)on1	-2	1%	-12	-4%	-1%
COC(=O)N/N=C\c1ccc(OC/C=C/c2ccccc2)cc1	15*	-1%	14	-18%	-14%
COc1ccc2nc(NC(=O)c3ccc(NS(=O)(=O)c4cccs4)cc3)sc2c1	35*	?	23	13%	2.5µM*
CC(C)(C)c1ccc(C(=O)NNC(=O)C(=O)N2CCCCC2)cc1	17*	0%	39*	-10%	-11%
Cc1nc(NC(=O)CCc2ccccc2)sc1C	40*	-8%	68*	21%	-15%
OCCN1CCN(c2ncnc3sc(-c4ccccc4)cc23)CC1	-3	?	-14	nt	-9%[11.4 µM]
SMILES	Cycloheximide cs	AmpC inh detg	Shiga toxin inh	NS1 inh	AmpC inh no detg
COc1ccccc1NC1=CC(=O)CC(c2ccccc2)C1 (stereo not drawn)	-3	-10%	-2	17%	-28%
N/N=C(/Cc1nc2ccccc2[nH]1)c1ccc([N+](=O)[O-])cc1	44*	-4%	141*	nt	-39%
CN(CC(=O)Nc1ccccn1)S(=O)(=O)c1ccc(Cl)cc1	3	0%	-5	-1%	-12%
c1ccc(CCc2nc(-c3ccccn3)no2)cc1	31*	1%	125*	?	?
O=C(c1c(Cl)nc2sccn12)N(C(=O)c1c(Cl)nc2sccn12)c1ccc(Cl)cn1	80*	-10%	187*	?	45%
Cc1nn(C)c(C)c1C(C)NC(=O)c1cc(COc2cncc(Cl)c2)on1 (stereo not drawn)	15	1%	-11	-3%	27%
CNC(=O)c1ccsc1NC(=O)c1ccc2c(c1)CCCC2	23*	-9%	35	-22%	?
NC(=O)c1cc2c3ccccc3ccn2c1-c1ccccc1	52*	-2%	94*	-44%	-45%
COc1ccc(-c2cnn3cc(-c4cccc(Cl)c4)cnc23)cc1	-6	0%	-9	14%	-13%
CN(C(=O)COC(=O)CSc1ccc(C(N)=O)cc1[N+](=O)[O-])C1CCCCC1	nt	-13%	nt	nt	-8%
COc1ccc(C(=O)Nc2nnc(-c3cccs3)s2)cc1	43*	-2%	60*	-5%	-10%
